# Assay outcomes deposited in PubChem by National Center for Advancing Translational Sciences (NCATS).
# KDM5B inhibitor – KDM5B demethylase inhibition; Q9UGL1; KDM5B demethylase, FDH-coupled NADH fluorescence (FDH is formaldehyde dehydrogenase); Potency, µM (doses to about 57.7 µM), most hits filed as inhibitors; actives 2.6% (n = 220,000); active = well fitted inhibition curve with a large enough effect; note: 0% is about no effect; nearly all actives have a fitted effect of over 70% in size
#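 Measured: NADH fluorescence change, 30 min, RT. System: KDM5BΔAP 200 nM final, H3K4me3 peptide, α-KG, Fe(II), ascorbate, NAD⁺ plus FDH, pH 7.5 HEPES. Compounds: titrated, 10 min pre-incubation with enzyme.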
# Starred values were filed as active, the others as inactive; i = inactive. The sample as a whole holds a higher share of hits than the screen did. Potency is the fitted concentration of half-maximal effect.
SMILES,KDM5B inhibitor
Cc1ccccc1-c1nc(N2CCOCC2)cc2c1CN(CC1CC1)C2=O,35µM*
OCCCn1cnc(-c2ccccc2)c1COCc1ccccc1,i
COc1ccc(OCCNC(=O)c2cc(C3CC3)nc3ccccc23)cc1,i
CC(OC(=O)c1nn(-c2ccccc2)c(=O)c2ccccc12)C(=O)Nc1ccc(N2CCOCC2)cc1 (stereo not given),i
O=C(CC1CCCC1)N1CCCC(Cc2nc(C3CCOCC3)no2)C1 (stereo not given),i
O=C(CC1C(=O)NCCN1C(=O)CN1CCN(c2ncccn2)CC1)Nc1ccc(F)cc1 (stereo not given),i
O=C(c1ccco1)N1CCN(C(=O)c2cc(=O)c3cc(Cl)ccc3o2)CC1,i
CCCN(CCC)Cc1ccc(C(=O)NCc2c(C)noc2C)cc1,28µM*
Cc1ccc(C(=O)N2CCCn3cc(-c4ccccc4F)nc32)cn1,i
O=C(Nc1ccc(Cl)cc1Cl)c1ccc2cc[nH]c2n1,89µM*
COCCc1noc([C@@H]2CC(F)(F)CN2C(=O)c2ccc(C)cn2)n1,i
COc1cccc(C(=O)Nc2ccc3c(c2)CN(Cc2ccc(F)cc2)C(=O)C(C)O3)c1 (stereo not given),i
CN1Cc2c(cc(N3CCOCC3)nc2-c2ccccc2OC(F)(F)F)C1=O,35µM*
CC(C)CNC(=O)c1ccc2c(c1)CCCN2C(=O)c1cccc(Cl)c1,i
Cc1ccccc1-c1cccc(C(=O)N(C)Cc2ncc[nH]2)c1,i
CC(C)CCNC(=O)c1cnc2n1CCN(Cc1ccc3c(c1)CCO3)CC2,i
COc1ccc(Cl)cc1-c1ccc2c(c1)C(=O)N1CCN(C(=O)c3ccco3)C[C@H]1C(=O)N2,35µM*
CCCCn1c(SCC(=O)c2cc(C)n(C3CC3)c2C)nc2cc(S(N)(=O)=O)ccc21,i
CN1CC(=O)N2CCN(C(=O)Cn3nnc4ccccc4c3=O)CC2C1=O (stereo not given),i
Cc1nc(C)c(C(=O)N2CCC(CCOc3ccccc3)C2)s1 (stereo not given),i
c1cncc(-c2ccnc(N3CCCOC(Cn4cccn4)C3)n2)c1 (stereo not given),25µM*
CC(=O)Nc1ccc2[nH]cc(C(C(=O)O)N3CCN(c4ncccc4C#N)CC3)c2c1 (stereo not given),i
C/C(=N\O)C1CCCCCCCCCCC1,i
CN1[C@@H](CCC(=O)N2CCN(c3ccccc3)CC2)CNC(=O)[C@@H]2[C@H]1CCN2Cc1csnn1,i
O=C(CSc1ncccn1)Nc1nc2cc3c(cc2s1)OCCO3,i
SMILES,KDM5B inhibitor
COc1ccccc1CC(=O)N1CCCc2ncc(C(=O)N3CCC(OC)CC3)cc21,i
CC(=O)c1c(C)[nH]c(-c2csc(CC(=O)Nc3ccccc3C)n2)c1C,i
COc1cc(CN(C(=O)c2ccc3c(c2)NC(=O)CO3)C2CC2)ccc1OC(F)F,i
Cc1ccc(-c2ncc(NC(=O)c3cccs3)cn2)cc1,32µM*
CC(=O)c1cccc(NC(=O)C(C)Sc2ccccc2Cl)c1 (stereo not given),i
CC(C)n1nc(OC(C)(C)C(=O)NC2CCC(O)CC2)c2cc(CN3CCOCC3)ccc21 (stereo not given),25µM*
COc1ccc(N2CC(c3noc(-c4ccccc4OC)n3)CC2=O)cc1 (stereo not given),i
COc1ccc(C(=O)Nc2ccc([C@H]3OCC(=O)N(Cc4ccncc4)[C@@H]3CO)cc2)cc1OC,i
COCCNC(=O)c1nc(-c2ccc([S+](C)(=O)[O-])cc2)c2ccccn12,i
C[C@]1(CO)[C@H]2Cc3sc(NC(=O)c4c(F)cccc4F)nc3[C@@H](CC(=O)O)[C@]2(C)CC[C@H]1O,i
c1ccc(CN2CCC[C@H]2c2nc(-c3ccc(-n4ccnc4)nc3)no2)cc1,i
COCCNC(=O)CC(c1ccc(Cl)cc1)c1c[nH]c2ccc([N+](=O)[O-])cc12 (stereo not given),i
CCOc1nccn2c(-c3ccc(CNC(=O)c4ccnn4C)cc3)cnc12,40µM*
CN(C)C(=O)c1ccc(Cl)nc1,i
CN(C)c1cccc(-c2cc(-c3cn[nH]c3)c3cncn3c2)c1,40µM*
O=C(Nc1cc2c(cc1C(=O)c1ccc(Br)cc1)OCCO2)c1cccc(F)c1,i
Fc1ccc(N2CCN(c3cnc4ccccc4n3)CC2)cc1,i
CC(C)C(=O)Nc1ccc(C2(C(=O)N3CCN(c4ccccc4)CC3)CCCCC2)cc1,i
NCCOc1ccc(OCCN)cc1,i
CC1(C(=O)NCCCn2ccnc2)COCc2cnc(Nc3ccccc3)nc21 (stereo not given),i
CCN(CC)c1ccc(C(=O)NCc2nnc3ccc(-c4ccc(OC)cc4)nn23)cc1,i
COC(=O)CC1C(=O)NCCN1S(=O)(=O)c1ccc(Cl)cc1 (stereo not given),i
O=C(NCCOc1ccccc1)c1cc(COc2ccccc2)[nH]n1,i
CC(C)N1C(=O)C2(CCCC2)C1C(=O)Nc1cccc(OC(F)(F)F)c1 (stereo not given),i
N#Cc1cccc(C(=O)N2CC(COc3ccccc3)C3(C2)CN(c2ccccc2)C3)c1 (stereo not given),35µM*
SMILES,KDM5B inhibitor
O=C(Nc1ccc(Cl)cc1)c1cc2n(n1)CC(c1ccc(Cl)cc1)OC2 (stereo not given),32µM*
Cc1noc(C)c1C(=O)N1CCCC(c2nnc3n2CCNC3)C1 (stereo not given),i
COc1ccc(OC)c(NC(=O)c2ccc3c(c2)N(C)C2CCCCN2C3=O)c1 (stereo not given),i
Cc1cccc(C(=O)NC2CCN(c3cn[nH]c(=O)c3)CC2)c1,i
CCOc1ccc(-c2ccnc(NC[C@@H]3CCCO3)n2)cc1C(=O)O,22µM*
NC(CCCCCCC(N)C(=O)O)C(=O)O (stereo not given),i
COc1ccc(Cl)cc1C(=O)NCc1nnnn1-c1ccccc1,i
CCCNC(=O)CSc1nnc(N2CCCCC2)n1-c1ccc(C)cc1,i
CC(NS(=O)(=O)Cc1ccccc1)c1cccs1 (stereo not given),i
Cc1nc2c(s1)C[C@]1(C)CCC([C@H](C)C(=O)N3CCOCC3)[C@H](O)[C@H]1[C@@H]2C (stereo not given in full),i
Cc1cc(CNC(=O)c2cc(-c3ccccc3)cc3c2OCCN3C)no1,40µM*
Cc1ccc2c(c1)N1C(=O)OC[C@@H]1CCN(Cc1cccnc1)C2,i
Cc1ccc2nc(NC(=O)c3nn(C(C)C)c(=O)c4ccccc34)sc2c1,i
COc1ccc(-c2ccc3ncc(Nc4ccccc4OC)n3n2)cn1,i
CC(C)NC(=O)CSc1cc(C(=O)NC2CC2)c2ccccc2n1,i
CC(C)(O)C#Cc1ccccc1C(=O)NC(CSCc1ccccc1)C(=O)O (stereo not given),i
COc1cc(OC)c(C(=O)N2CCC3(CC2)[C@H](O)C[C@@H]3OC)cc1OC,i
CCOCCCNC(=O)C(NC(=O)C1CCC(CC)CC1)C(C)C (stereo not given),i
O=C(NCCN1CCOCC1)c1nn2c(C(F)(F)F)cc(-c3ccccc3)nc2c1Br,i
O=C(Nc1ccc(F)c(F)c1)c1ccc(Cn2ccn3nc4c(c3c2=O)CCCC4)cc1,25µM*
COc1ccc(Cl)cc1-c1ccc2c(c1)C(=O)N1CCN(C(=O)C3CCCCC3)C[C@@H]1C(=O)N2,10µM*
CC1=C[C@@H](CN(C)CCO)[C@H](C(C)C)C[C@H]1Cc1nnc(-c2ccccc2F)o1,i
Cc1cc(C)c(C)c(S(=O)(=O)N2CCN(C(=O)CCc3c(C)nn(C)c3C)CC2)c1C,i
